From PubChem BioAssay (NCATS)
Results filed as inconclusive are left out. Entries that show only a call come without a potency. Activity calls are given as the source filed them. Calls come from the whole dose curve; as a rule, active = well fitted inhibition curve with a large enough effect; inconclusive = small, poorly fitted or top-dose-only effect, or effect the other way; inactive = flat fitted curve, though single readings scatter.
Potency is the fitted concentration of half-maximal effect.

These compounds were tested against ATP-dependent 6-phosphofructokinase (Trypanosoma brucei brucei) (UniProt O15648) (assay: qHTS Assay to Find Inhibitors of T. brucei phosphofructokinase: hit validation (AID 492961)). Conditions: T. brucei PFK, ADP-Glo luminescence; series mostly up to 51.4 µM.
Chain of ATP-dependent 6-phosphofructokinase (Trypanosoma brucei brucei) (O15648 whole entry, looked up): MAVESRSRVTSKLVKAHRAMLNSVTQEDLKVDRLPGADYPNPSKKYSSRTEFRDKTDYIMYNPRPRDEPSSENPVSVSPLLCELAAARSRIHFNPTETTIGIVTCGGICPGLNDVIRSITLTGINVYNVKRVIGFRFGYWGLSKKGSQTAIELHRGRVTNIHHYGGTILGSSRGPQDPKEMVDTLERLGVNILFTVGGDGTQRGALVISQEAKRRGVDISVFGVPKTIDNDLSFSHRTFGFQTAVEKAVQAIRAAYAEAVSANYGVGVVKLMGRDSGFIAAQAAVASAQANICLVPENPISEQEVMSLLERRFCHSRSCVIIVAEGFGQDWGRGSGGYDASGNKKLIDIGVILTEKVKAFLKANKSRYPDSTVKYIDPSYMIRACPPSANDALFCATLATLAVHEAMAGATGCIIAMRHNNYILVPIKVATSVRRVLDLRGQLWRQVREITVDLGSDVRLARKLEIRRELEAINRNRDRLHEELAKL
Method in brief: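 Inhibition of parasite PFK is measured as reduced ADP formation, quantified via luciferase after ATP depletion. Assay used 0.1 mM ATP, 0.5 mM F6P, 1.25 nM enzyme, 45 min incubation.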
With `CC1(C)S[C@@H]2[C@H](NC(=O)[C@@H](NC(=O)N3CCNC3=O)c3ccccc3)C(=O)N2[C@H]1C(=O)O` the Potency was “inactive”.
`CC(=O)Oc1c(C)cc(OCC(O)CNC(C)C)c(C)c1C` (stereo unspecified) was tested, and the Potency was “inactive”.
`CCCCCCCC/C=C\CCCCCCCC(=O)O` was tested, and the Potency was “inactive”.
With `CCCCC/C=C\C/C=C\CCCCCCCC(=O)O` the Potency was “inactive”.
In the case of `O=C(Nc1cccc(C(F)(F)F)c1)c1cc(Br)cc(Br)c1O`, the Potency is reported as “inactive”.
`COc1cc(-c2ccc(-[n+]3nc(-c4ccccc4)nn3-c3ccc([N+](=O)[O-])cc3)c(OC)c2)ccc1-[n+]1nc(-c2ccccc2)nn1-c1ccc([N+](=O)[O-])cc1` was tested, and the Potency was “inactive”.
With `CN1Cc2c(N)cccc2C(c2ccccc2)C1` (stereo unspecified) the Potency was “inactive”.
With `CCCCC(=O)O[C@]1(C(=O)CO)[C@H](C)C[C@H]2[C@@H]3CCC4=CC(=O)C=C[C@]4(C)[C@@]3(F)[C@@H](O)C[C@@]21C` the Potency was “inactive”.
With `CCOc1ccc(N=Nc2ccc(N)cc2N)cc1` the Potency was “inactive”.
With `O=C(COc1ccc(Cl)cc1)OCCNC12CC3CC(CC(C3)C1)C2` the Potency was “inactive”.
With `CC1=C(/C=C/C(C)=C/C=C/C(C)=C/C=C/C=C(C)/C=C/C=C(C)/C=C/C2=C(C)C(=O)CCC2(C)C)C(C)(C)CCC1=O` the Potency was “inactive”.
`CC(O)CO` (stereo unspecified) was tested, and the Potency was “inactive”.
In the case of `Cc1cn([C@H]2C[C@H](O)[C@@H](CO)O2)c(=O)[nH]c1=O`, the Potency is reported as “inactive”.
For `O=C(O)c1cc(O)c2c(c1)[O][Bi][O]2`, the Potency was “inactive”.
`COCC(=O)Nc1cc(Sc2ccccc2)ccc1N=C(NC(=O)OC)NC(=O)OC` was tested, and the Potency was “inactive”.
`Clc1cc(Cl)c(OCC#CI)cc1Cl` was tested, and the Potency was 12.6 µM (active).
